Source: PubChem BioAssay AID488908 (National Center for Advancing Translational Sciences (NCATS), 2010)
Results filed as inconclusive are left out. Values without a mark were called inactive. The source made the active and inactive calls. Calls come from the whole dose curve; as a rule, active = well fitted inhibition curve with a large enough effect; inconclusive = small, poorly fitted or top-dose-only effect; inactive = flat fitted curve, though single readings scatter.

Assay: Secondary Assay for lipid storage modulators: Cytotoxcity for probe SAR
Conditions: Drosophila S3 cells viability, CellTiter-Glo luminescence, 24 h, with oleic acid added (1 µL, 400 µM); series mostly up to 46.1 µM; activity change, negative = cytotoxicity: at the top concentration
How it was run: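 Drosophila S3 embryonic cells, 5,000/well, exposed to compound at several concentrations with 400 uM oleic acid stock added, 24 h at 24 degrees C; viability by CellTiter-Glo luminescence.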

SMILES	activity change, negative = cytotoxicity	Potency
O=C(NC1CCCc2c1cnn2-c1cc(F)cc(F)c1)c1cccc2nccnc12 (centres undefined)	-6.12% [at 30.7 µM]	
CCOC(=O)C1CCN(C(=O)C(C)(C)NC(=O)Nc2ccccc2Cl)CC1	-7.62%	
CCOc1ccc(CCNC(=O)c2cccc(C(=O)c3ccccc3)c2)cc1OCC	-21.3%	
O=C(NC1CCCc2c1cnn2-c1ccc(F)cc1F)C1CCCCC1 (centres undefined)		0.791 µM (active)
O=C(CSc1nnc(NCc2ccccc2)s1)Nc1nc(-c2cccc(Br)c2)cs1	-15.8%	
CCOc1ccc(NC(=O)NC2(C(=O)N3CCCCC3)CCCCC2)cc1	-14.5%	
Cc1ccc(C)c(-c2csc(NC(=O)CSc3nnc(Nc4ccc(OC(F)(F)F)cc4)s3)n2)c1	-11.8%	
O=C(c1cc2sccc2n1Cc1ccccc1)N(CCc1ccc(O)c(O)c1)Cc1ccccc1	-27.4%	
CCOc1ccc(CCNC(=O)C2COc3ccccc3O2)cc1OCC (centres undefined)	-20.3%	
Cc1sc(NC(=O)Cc2cccs2)nc1-c1ccccc1	-24.1%	
COc1ccc(-n2ncc3c2CCCC3NC(=O)c2cnc(C)cn2)cc1 (centres undefined)		15.8 µM (active)
COc1nc(-c2ccc3c(c2)OCO3)n(-c2ccc(NC(=O)CSc3ccccc3)cc2)n1	-7.25%	
Cc1ccc(CC(=O)Nc2nc(-c3cccs3)cs2)cc1	-7.37%	
O=C(NC1CCCc2c1cnn2-c1ccc(F)cc1F)c1ccccc1 (centres undefined)		5.6 µM (active)
Cc1ccc(-c2cnc(SCC(=O)Nc3nc(C)cs3)n2Cc2ccco2)cc1	-11.2%	
O=C(NC1CCCc2c1cnn2-c1ccc(F)cc1F)c1ccc(C2(C(F)(F)F)N=N2)cc1 (centres undefined)		3.97 µM (active)
O=C(Cc1cccs1)Nc1nc(-c2ccc(F)cc2)cs1	-25.4%	
O=C(NCCc1ccc2c(c1)OCO2)c1cc2sccc2[nH]1	-4.89% [at 30.7 µM]	
O=C(Nc1cccc2c1cnn2-c1ccc(F)cc1)c1ccccn1		0.888 µM (active)
O=C(NC1CCCc2c1cnn2-c1ccc(F)cc1F)c1ccc(C(=O)c2ccccc2)cc1 (centres undefined)		11.2 µM (active)
CCOc1ccc(CCNC(=O)CN(C)C)cc1OCC	1.74%	
O=C(NC1CCCc2c1cnn2-c1ccc(F)cc1F)c1cnon1 (centres undefined)	-12.7%	
C[C@@H](NCCCc1cccc(C(F)(F)F)c1)c1cccc2ccccc12		28.1 µM (active)
COc1ccc(NC(=S)N2CCN(c3cccc(Cl)c3)CC2)c(OC)c1	-20.9%	
CCOc1ccc(CCNC(=O)c2cnon2)cc1OCC	2.21%	
O=C(NC1CCCc2c1cnn2-c1ccccc1F)c1ccc2ncccc2c1 (centres undefined)		2.23 µM (active)
CCOC(=O)C1CCN(C(=O)CNC(=O)Nc2ccccc2Cl)CC1	2.28%	
COc1ccc(CCNC(=O)c2cc3sc(C)cc3n2C)cc1OC	-27.1%	
O=C(O)CCc1ccc(NCc2cccc(Oc3ccccc3)c2)cc1	-4.63%	
